Laboratory results reported in PubChem BioAssay AID1578 (Sanford-Burnham Center for Chemical Genomics, 2009).
In all, about 290,000 compounds went through this assay and about 3,000 (1%) were called active. This excerpt belongs to a sample that is enriched for actives. A number with no mark means an inactive call. Rule as the data show it: active = inhibition mostly above about 36% (no sharp cut-off); inactive = mostly below about 34%.

Assay: NOD1 signaling inhibitors, primary screen, cell-based, luminescence, uHTS (AID 1578);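 also: HEK-293T reporter cells stimulated with the NOD1 agonist gamma-tri-DAP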
Settings: NOD1-driven NF-kB luciferase reporter cells, at 4 µM, stronger effect = higher value
In the case of CC/C(=N\NC(=O)c1ccc(Br)cc1)c1ccccc1, the inhibition was -30.9%.
For CN(C)c1ccc(/C=C/c2c([N+](=O)[O-])c(=O)n(C)c(=O)n2C)cc1, the inhibition was -9.1%.
For Cc1[nH]n(-c2cccc3ccccc23)c(=O)c1/C=N/NC(=O)c1cccc([N+](=O)[O-])c1, the inhibition was -8.2%.
Compound COc1cccc(COc2ccccc2C2Nc3ccc(Br)cc3C(=O)N2NC(=O)c2ccncc2)c1 (stereo unspecified) has an inhibition of 9.7%.
With COc1ccc(CNC(=O)CN(C(=O)CCC(=O)Nc2ccccn2)c2ccc3c(c2)OCO3)cc1 the inhibition was -19.9%.
With O=C1CCCN1S(=O)(=O)c1ccc(F)cc1 the inhibition was 5.5%.
In the case of Cc1cc(C)n(-c2ccc(C(=O)Nc3sccc3C(N)=O)cc2)n1, the inhibition was -77.9%.
With O=C(CSc1nc2ccccc2n1-c1ccccc1)Nc1ncc(Cl)cc1Cl the inhibition was 48.8%.
For COc1ccc(NC(=O)CSc2nnc(CN3CCOCC3)n2C)cc1Cl, the inhibition was -15%.
Work on Cc1ccc(CNC(=O)C2CCCN(c3cnccn3)C2)cc1 (stereo unspecified) yielded an inhibition of -5.5%.
For Cc1ccc(C(=O)CCNc2ccc(Cl)cc2)o1, the inhibition was -29.8%.
Work on O=C(NC(=S)NCCO)c1sc2ccccc2c1Cl yielded an inhibition of -51.4%.
With CC(=O)Nc1ccc(C2=NNC(=Nc3ccc(S(=O)(=O)N4CCOCC4)cc3)SC2)cc1 the inhibition was -12.4%.
Compound Cc1n[nH]c(C)c1CCNCc1ccc(OCC(O)CN2CCCCC2)cc1 (stereo unspecified) has an inhibition of -21.7%.
In the case of Cc1cc(C)n(-c2ccc(C(=O)Nc3ccccn3)cc2)n1, the inhibition was -30.3%.
In the case of O=C(CCl)Nc1cccc(S(=O)(=O)NC2=NCCC2)c1, the inhibition was 64.9% (active).
CCCCC(c1nnnn1CC1CCCO1)N1CCN(c2ccccc2)CC1 (stereo unspecified) showed an inhibition of -34.5%.
CCSC(=S)c1c(C)[nH]n(-c2ccccc2)c1=O gave an inhibition of 1.7%.
With CCC1=Nc2cc(C(=O)NCC3CCCO3)ccc2Sc2ccc(Cl)cc21 (stereo unspecified) the inhibition was 1%.
With CCCCCCCC(O)CC(CC1CCCCC1)C(=O)NN (stereo unspecified) the inhibition was -15%.
CCCC(=O)NC(C)c1nc2ccccc2n1C(C)C (stereo unspecified) showed an inhibition of -2.5%.
For CC1=Nc2cc(C(=O)NCC3CCCO3)ccc2Sc2ccc(Br)cc21 (stereo unspecified), the inhibition was 8.4%.
C#CCNC(=O)/C=C/c1ccc(C)cc1 gave an inhibition of -42.9%.
For CC1=NC(C)(C)Cc2ccccc21, the inhibition was 1.3%.
Cc1nc(NC(=O)/C=C/c2ccccc2)n[nH]1 gave an inhibition of 51.1%.
CN(C1=C(NC(=O)c2ccccc2)C(=O)c2ccccc2C1=O)C1CCS(=O)(=O)C1 (stereo unspecified) showed an inhibition of -26.1%.
CN(C)S(=O)(=O)c1cccc(C(=O)OCC(=O)Nc2sccc2C#N)c1 gave an inhibition of 5.6%.
With O=C(O)CC(NC(=O)C1CCCCC1)c1ccc(OC2CCCC2)cc1 (stereo unspecified) the inhibition was 65.3% (active).
Cc1[nH]n2c(=O)cc(C(C)C)nc2c1-c1ccccc1 showed an inhibition of -8.4%.
Compound Cc1cc(C)nc(NS(=O)(=O)c2ccc(NC(=O)c3ccccc3[N+](=O)[O-])cc2)n1 has an inhibition of -22.1%.
COc1ccc(OCC(=O)NNC(=S)NC(=O)c2ccc(Br)o2)cc1 gave an inhibition of -38.4%.
With COc1ccc(CCNc2oc(COc3ccccc3)nc2C#N)cc1 the inhibition was -56.7%.
With CNC(=S)N/N=C/c1cn(Cc2ccc(C)cc2)c2ccccc12 the inhibition was 70.4% (active).
With COc1ccc(Nc2nc3ccccc3nc2NS(=O)(=O)c2cccs2)c(OC)c1 the inhibition was 18%.
CC(=O)Nc1ccc(NC(C)=C(C#N)C#N)cc1 showed an inhibition of -12.5%.
In the case of CSC(=Nc1ccc(Cl)cc1)N[n+]1ccccc1, the inhibition was -6.8%.
With C/C(Nc1ccccc1)=C(/C#N)C(N)=O the inhibition was -14.6%.
Compound CCOc1ccc(C(=O)N/N=C(\c2ccccc2)c2ccccn2)cc1 has an inhibition of 63.3%.
CCN1CCN(C(=O)COCc2cc(-c3ccc4c(c3)OCO4)on2)CC1 gave an inhibition of -17.7%.
O=C(Oc1ccccc1C(=O)Nc1ccccc1)c1ccc(Br)c([N+](=O)[O-])c1 gave an inhibition of -30.7%.
Compound COc1ccc(C)cc1NC(=O)NNC(=O)C(C)Oc1ccc(F)cc1Cl (stereo unspecified) has an inhibition of -17.8%.
With CC(=O)N1CCc2cc(S(=O)(=O)NCC(=O)NCc3ccc(F)cc3)ccc21 the inhibition was -8%.
In the case of O=C(CSc1nnc(C2COc3ccccc3O2)o1)N1CCN(c2ccccc2)CC1 (stereo unspecified), the inhibition was -24.7%.
Compound Oc1ccc(N=Nc2c(O)ccc3ccccc23)cc1 has an inhibition of 24%.
O=C(CSc1ccc2nnc(-c3ccncc3)n2n1)Nc1ccc2c(c1)OCCO2 gave an inhibition of 9.6%.
Work on CC(=O)c1ccccc1NC(=O)CCCNC(=O)c1ccc(Cl)cc1 yielded an inhibition of 17.3%.
Cc1[nH][nH]c(=O)c1C(c1c(C)[nH][nH]c1=O)c1cn(Cc2ccc(Cl)c(Cl)c2)c2ccccc12 showed an inhibition of -18.9%.
COCCNC(=O)/C(C#N)=C/c1ccc(O)c([N+](=O)[O-])c1 gave an inhibition of -50.1%.
COc1ccc(CSc2nc(CSC)cc(N3CCOCC3)n2)cc1 gave an inhibition of 7.8%.
In the case of COC(=O)c1nn(-c2ccc3c(c2)OCO3)cc1O, the inhibition was -11.8%.
For Nc1c(N2CCN(c3ccccc3)CC2)c2ccccc2oc1=O, the inhibition was 60.8% (active).
In the case of C/C(=N\NC(=O)C1(C)CC1(Br)Br)c1ccc(NC(=O)c2ccc(C)o2)cc1 (stereo unspecified), the inhibition was 13.4%.
For CC(C)(C)c1ccc(C(=O)Nc2ccc(CC(=O)O)cc2)o1, the inhibition was 76.3% (active).
With Cc1nn(-c2nc3ccccc3[nH]2)c(=O)c2ccccc12 the inhibition was 94.4% (active).
CCn1c(=O)c(C(=O)Nc2ccccc2S(N)(=O)=O)c(O)c2ccccc21 showed an inhibition of -15.7%.
CC1CCc2sc3ncnc(N4CCN(C)CC4)c3c2C1 (stereo unspecified) showed an inhibition of 13.5%.
In the case of Cc1ccc2nc(N3CCN(c4cccc(C)c4C)CC3)c3nnnn3c2c1, the inhibition was 6.9%.
CCCC1S/C(=N/N=C/c2ccc(OC)cc2)N(Cc2ccc(OC)cc2)C1=O (stereo unspecified) gave an inhibition of 12.9%.
In the case of COc1ccc(CC(=O)OCN2C(=O)c3ccccc3C2=O)cc1, the inhibition was 0.1%.
With NC(=O)/C(=C\c1ccccc1)NC(=O)/C=C/c1ccccc1 the inhibition was -19%.
N/C(=N\OCc1ccc([N+](=O)[O-])cc1)c1ccncc1 showed an inhibition of -27.7%.
